# According to PubChem BioAssay (NCATS):
# Where “and” joins values, the source holds several entries; their conditions need not be identical. Identical values can stand only once. Results filed as inconclusive are left out. Where a call stands in place of a potency, no number is given. Calls of active or inactive are those of the source. Unless noted, calls come from the whole dose curve; as a rule, active = well fitted curve in the direction sought with a large enough effect; inconclusive = small, poorly fitted or top-dose-only effect, or another doubt; inactive = no such curve, though single readings can be large; an effect the other way counts as inactive or inconclusive.
# Tests used:
# [1] = target: Alpha-galactosidase A (Homo sapiens) (UniProt P06280); assay: Counterscreen for Glucocerebrosidase Inhibitors: qHTS Assay for Human alpha-Galactosidase at pH 4.5 (AID 992)
# Outline: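 Each compound is preincubated briefly with 2 nM enzyme before substrate addition (80 uM); plates then sit 20 min at ambient temperature, are quenched with 1M NaOH/1M glycine, and read fluorometrically.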
# [2] = target: alpha-glucosidase (Oryza sativa, rice) (UniProt Q653V4); assay: Counterscreen for Glucocerebrosidase Inhibitors: qHTS Assay for Rice alpha-Glucosidase at pH 5.0 (AID 997)
# Outline: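 Endpoint fluorogenic assay at pH 5.0: compounds (0.7 nM to 77 uM) titrated against 4 nM rice enzyme and 400 uM 4-MU-alpha-glucoside for 20 min at room temperature; NaOH/glycine stop, read ex 365/em 440 nm, Hill-fitted AC50.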
# [3] = qHTS Assay for Lipid Storage Modulators (AID 1519; calls by dose curve); conditions: Drosophila S3 cells, BODIPY lipid droplet/cell ratio, laser cytometry, cells loaded with oleic acid
# Outline: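 Cells seeded at 5,000 per well were treated with compounds over a concentration series and loaded with oleic acid (400 uM, as added). Lipid droplet fluorescence (488 nm excitation, 500-530 nm channel) was read by laser-scanning cytometry and normalized to 20 uM Triacsin C.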
# [4] = target: DNA repair nuclease/redox regulator APEX1 (Homo sapiens) (UniProt P27695); assay: qHTS Validation Assay for Inhibitors of the Human Apurinic/apyrimidinic Endonuclease 1 (APE1) (AID 1705;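 note: TAMRA fluorescence gain over two minutes as APE1 cuts a quenched THF abasic duplex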)
# Outline: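 Endonuclease activity of human APE1 is followed as dequenching when the enzyme incises a tetrahydrofuran abasic site in a short duplex labelled 5'-TAMRA/3'-BHQ-2 (50 nM final), after 15 min enzyme–compound preincubation at room temperature.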
# [5] = Counterscreen for APE1 Inhibitors: Fluorescent Dye Displacement Validation Assay (AID 1707)
# Outline: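 Loss of Thiazole Orange fluorescence marks promiscuous DNA binders. The dye (250 nM) is mixed with 50 nM abasic-site dsDNA in pH7.5 Tris buffer containing MgCl2, then compounds are added and emission is read once.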
# [6] = target: Endonuclease 4 (Escherichia coli (strain K12)) (UniProt P0A6C1); assay: Counterscreen for APE1 Inhibitors: qHTS Validation Assay for Inhibitors of Endonuclease IV (AID 1708)
# Outline: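 Enzyme (2 nM) + compound, 15 min RT; add 50 nM TAMRA/BHQ-2 THF-site dsDNA; kinetic read ex525/em598, 3 reads/60 s; activity = read 3 − read 1. Buffer Tris pH 7.5, 50 mM NaCl, 2 mM MgCl2, DTT, Tween-20.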
# [7] = qHTS for differential inhibitors of proliferation of Plasmodium falciparum line 7G8 (AID 1815);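 note: parasite growth measured after three days of incubation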; note: potency is the fitted concentration of half-maximal effect
# [8] = qHTS for differential inhibitors of proliferation of Plasmodium falciparum line GB4 (AID 1816); conditions: Potency: Plasmodium falciparum GB4 proliferation inhibition;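 note: parasite growth measured after 72 h incubation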; note: potency is the fitted concentration of half-maximal effect
# [9] = qHTS for differential inhibitors of proliferation of Plasmodium falciparum line 3D7 (AID 1876); note: potency is the fitted concentration of half-maximal effect
# [10] = qHTS for differential inhibitors of proliferation of Plasmodium falciparum line D10 (AID 1877);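 note: parasites grown with compound for 72 h before DNA staining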; note: potency is the fitted concentration of half-maximal effect
# [11] = qHTS for differential inhibitors of proliferation of Plasmodium falciparum line Dd2 (AID 1882); conditions: Potency: Plasmodium falciparum Dd2 proliferation inhibition; note: nearly all actives have a fitted effect of over 65% in size; note: potency is the fitted concentration of half-maximal effect
# Outline: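 SYBR Green DNA fluorescence (ex 485, em 535 nm) after overnight lysis quantifies parasite growth; compound exposure lasted 72 h at 37 C on infected red cells at 2.5% hematocrit, 0.3% parasitemia (final). Artemisinin 0.29 uM and vehicle wells define normalization.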
# [12] = qHTS for differential inhibitors of proliferation of Plasmodium falciparum line W2 (AID 1883); conditions: Potency: Plasmodium falciparum W2 proliferation inhibition;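 note: parasites grown with compound for 72 h before lysis and staining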; note: potency is the fitted concentration of half-maximal effect
# [13] = qHTS for differential inhibitors of proliferation of Plasmodium falciparum line HB3 (AID 1886); conditions: Potency: Plasmodium falciparum HB3 proliferation inhibition;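 note: parasites grown with compound for 72 h before SYBR Green readout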; note: potency is the fitted concentration of half-maximal effect
# [14] = Validation of Assay for Modulators of Lamin A Splicing (AID 1459; active = well fitted curve in the direction sought with a large enough effect in the signal ratio; the % refers to the signal ratio;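 note: cells exposed to compound for two days before reading; ratio rise marks activators and ratio drop marks inhibitors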)
# Outline: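 Splicing correction is reported by an EGFP-containing lamin A minigene in stably transfected S3 HeLa cells, while DsRed2 controls for viability and nonspecific signal. Cells are exposed to compounds for 48 hrs before the GFP over RFP ratio is taken.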
# [15] = qHTS Assay for Modulators of Human Peripheral Myelin Protein 22 (PMP22) Expression/Activity (AID 1967; active = well fitted curve in the direction sought with a large enough effect in the signal ratio; the % refers to the signal ratio)
# Outline: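 Quantitative HTS in a mouse Schwann cell line expressing dual click beetle luciferases: Pmp22 promoter (green) and control EF-alpha promoter (red). After 24h treatment, corrected green/red signal ratio gave %Activity relative to untreated cells.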
# [16] = measured here: cell count channel max response
# [17] = measured here: lipid channel max response
# Alpha-galactosidase A (Homo sapiens), sequence (P06280 whole entry, looked up): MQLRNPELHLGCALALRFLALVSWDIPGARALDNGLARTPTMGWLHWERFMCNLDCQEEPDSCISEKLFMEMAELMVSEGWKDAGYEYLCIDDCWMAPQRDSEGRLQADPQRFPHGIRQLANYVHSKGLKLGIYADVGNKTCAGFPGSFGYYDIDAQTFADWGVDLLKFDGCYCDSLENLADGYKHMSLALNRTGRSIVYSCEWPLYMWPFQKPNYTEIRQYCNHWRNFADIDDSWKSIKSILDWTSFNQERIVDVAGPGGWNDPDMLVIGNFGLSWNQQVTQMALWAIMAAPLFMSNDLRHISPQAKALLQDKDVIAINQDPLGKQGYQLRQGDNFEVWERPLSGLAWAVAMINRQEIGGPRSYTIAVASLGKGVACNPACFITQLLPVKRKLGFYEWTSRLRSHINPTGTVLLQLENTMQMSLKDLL
# DNA repair nuclease/redox regulator APEX1 (Homo sapiens), sequence (P27695 whole entry, looked up): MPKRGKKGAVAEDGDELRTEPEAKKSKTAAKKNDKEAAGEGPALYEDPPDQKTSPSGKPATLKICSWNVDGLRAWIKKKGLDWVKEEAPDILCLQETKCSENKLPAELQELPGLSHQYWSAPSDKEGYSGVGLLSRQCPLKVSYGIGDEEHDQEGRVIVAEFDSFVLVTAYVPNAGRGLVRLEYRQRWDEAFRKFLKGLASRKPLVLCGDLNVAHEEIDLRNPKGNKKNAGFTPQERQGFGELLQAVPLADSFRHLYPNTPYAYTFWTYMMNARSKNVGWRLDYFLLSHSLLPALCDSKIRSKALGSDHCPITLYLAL
SMILES,outcome [1],outcome [2],"activity change, negative = inhibition ([3]; at 25.7 µM (top of the series))","activity change, negative = inhibition ([3]; at 57.5 µM (top of the series))","max response [3, 16]","max response [3, 17]",Potency [4],Potency [5],Potency [6],Potency [7],Potency [8],Potency [9],Potency [10],Potency [11],Potency [12],Potency [13],outcome [14],Potency [15]
CN(C)CCCN1c2ccccc2CCc2ccc(Cl)cc21,inactive,inactive,-2.54% (inactive),1.94% (inactive),-4.06% and 0.0678%,-5.65% and 2.74%,inactive,inactive,inactive,5.01 µM (active),5.01 µM (active),10 µM (active),11.2 µM (active),7.94 µM (active),5.01 µM (active),10 µM (active),–,–
CN(C)c1nc(N(C)C)nc(N(C)C)n1,inactive,inactive,-1.28% (inactive),7.55% (inactive) and -0.1% (inactive),4.02% and 17.6% and 11.3%,2.91% and 27.7% and 12.4%,inactive,inactive,inactive,inactive,inactive,inactive,inactive,inactive,inactive,inactive,inactive,inactive
CN(C)C(=N)N=C(N)N,–,–,1.15% (inactive),9.29% (inactive),14.6% and 3.67%,15.2% and 21.7%,–,–,–,–,–,–,–,–,–,–,–,–
O=C(c1ccc(F)cc1)C1CCN(CCn2c(=O)[nH]c3ccccc3c2=O)CC1,inactive,inactive,–,3.6% (inactive) and 3.32% (inactive),11.4% and 58.6%,27.6% and 62%,inactive,inactive,inactive,3.16 µM (active),5.62 µM (active),7.08 µM (active),3.98 µM (active),6.31 µM (active),1.58 µM (active),3.98 µM (active),inactive,–
NCCc1cnc[nH]1,inactive,inactive,–,–,–,–,inactive,inactive,inactive,inactive,inactive,inactive,inactive,–,inactive,inactive,inactive,inactive
COc1ccc(C2CNC(=O)C2)cc1OC1CCCC1 (stereo not given),inactive,inactive,–,–,–,–,inactive,inactive,inactive,–,inactive,inactive,inactive,inactive,–,inactive,inactive,inactive
